According to PubChem BioAssay (NCI):
This is part of a sample that, as a whole, favours compounds with a hit. Of some 83,000 tested, about 20% had one in any assay.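 Negative percent growth values reflect cell death: -40 means 40% of the cells present at the start died, and -100 means all died.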 Active and inactive are the calls of the source. How the source made its calls: active means growth percent below 10; inactive means the rest.

What was measured:
Assay in all cases: NCI-60 one-dose screen, 48 h (100 = growth as untreated, 0 = no growth, -100 = all killed)
Settings in all cases: 10 µM unless noted
[1] = test system: HCT-15 colon
[2] = test system: HT29 colon
[3] = test system: SNB-75 CNS
[4] = test system: SNB-19 CNS
[5] = test system: U251 CNS
[6] = test system: PC-3 prostate
[7] = test system: SK-MEL-5 melanoma
[8] = test system: UACC-62 melanoma
[9] = test system: LOX IMVI melanoma
[10] = test system: SK-MEL-28 melanoma

Measured: growth

CCCCCCCCCCCCCCCCCCOc1cccc(CCOP(=O)(O)OCC[N+](C)(C)C)c1
inactive: [1] 87% | [2] 73.7% | [3] 83.1% | [4] 83.6% | [5] 67.7% | [7] 91.1% | [8] 85.2% | [9] 77.3% | [10] 94.2%
active: [6] 2.55%

CSc1nc(-c2cc3ccccc3o2)cc(-c2ccc(Cl)cc2)c1C#N
inactive: [1] 31.1% | [4] 55.1% | [6] 22.2% | [7] 55.3% | [9] 16.8% | [10] 65.2%
active: [2] -50.6% | [3] -36% | [5] 6.2% | [8] -17.1%

CC(C)(C)OC(=O)N[C@@H](Cc1ccccc1)C(=O)N(Cc1ccccc1)C1(C(=O)NCc2ccccc2)CCN(Cc2ccccc2)CC1
active: [6] 1.58%
inactive: [1] 36.1% | [2] 23.9% | [3] 44.9% | [4] 31.6% | [5] 33.8% | [7] 24.3% | [8] 26% | [9] 39% | [10] 69.9%

CCNC(=O)C1CCCN1C(=O)C(CCCN=C(N)N)NC(=O)C(CC(C)C)NC(=O)C(CC(C)C)NC(=O)C(Cc1ccc(O)cc1)NC(=O)C(CO)NC(=O)C(Cc1c[nH]c2ccccc12)NC(=O)C(Cc1cnc[nH]1)NC(=O)C1CCC(=O)N1 (stereo not given)
inactive: [1] 102% | [2] 97.4% | [3] 90.3% | [4] 102% | [5] 94.8% | [6] 81.8% | [7] 95% | [8] 110% | [9] 95.1% | [10] 168%

O=C1CCCCN1CCCCC#Cc1ccccc1C#Cc1ccc([N+](=O)[O-])cc1
active: [7] 3.34% | [9] 6.11%
inactive: [1] 17.4% | [2] 28.4% | [3] 66.1% | [4] 70.2% | [5] 28% | [6] 31.9% | [8] 25.8% | [10] 46.1%

CCn1cc(C(=O)O)c(=O)c2cc(F)c(N3CCN(S(=O)(=O)c4c(C)cc(C)cc4C)CC3)cc21
inactive: [1] 71.5% | [2] 94.8% | [3] 70.8% | [4] 89.9% | [5] 83.3% | [6] 61.4% | [7] 79.5% | [8] 75.9% | [9] 61.3% | [10] 91.7%

CCCCCC(=O)OCc1ccccc1
inactive: [1] 94.6% | [2] 106% | [3] 90.3% | [4] 105% | [5] 103% | [6] 104% | [7] 104% | [8] 103% | [9] 96.8% | [10] 113%

O=C(CN1CCOCC1)Nc1ccc(-c2nc3ccccc3s2)cc1
inactive: [1] 93.7% | [2] 103% | [3] 100% | [4] 101% | [5] 89.5% | [6] 93% | [7] 92.7% | [8] 100% | [9] 99.9% | [10] 102%

CC(C)C[C@H](NC(=O)[C@@H](Cc1ccccc1)n1ccc(Nc2ccccc2)cc1=O)B(O)O
inactive: [1] 28.9% | [4] 18.1% | [6] 21.1% | [10] 21.7%
active: [2] -14.1% | [3] -18.6% | [5] 5.67% | [7] -68.2% | [8] -77.1% | [9] -66.7%

Cc1ccc(Nc2ncnc3c2sc2ncccc23)cc1
inactive: [1] 99.2% | [2] 114% | [3] 82.8% | [4] 103% | [5] 101% | [6] 103% | [7] 97% | [8] 103% | [9] 100% | [10] 104%

CCN(CC)c1cc(/C=C/c2ccc(OC)c(OC)c2)nc2cc(F)c(F)cc12
active: [3] -68.5% | [4] -33.1% | [5] -62.3%
inactive: [1] 80.1% | [2] 103% | [6] 65.6% | [7] 93.3% | [8] 10.4% | [9] 25.9% | [10] 98.2%

CC(C)(C)OC(=O)N1C/C(=C\c2cccs2)C(=O)/C(=C/c2cccs2)C1
inactive: [1] 85.1% | [2] 86.4% | [3] 78.9% | [4] 94.5% | [5] 83.7% | [6] 74.7% | [7] 87.9% | [8] 66.7% | [9] 90.9% | [10] 106%

Cc1nc2sccn2c1-c1csc(Nc2ccccc2Cl)n1
inactive: [1] 34.2% | [2] 15.4% | [3] 56.9% | [4] 65.6% | [5] 42.1% | [6] 53.5% | [7] 11.5% | [8] 46.7% | [9] 45.5% | [10] 65.6%
